{
  "source": "PubChem BioAssay",
  "note": "Numbered stars: 1 amine (or outer) side, 2 acyl side, 3 side chain; on linkers, the order of the positions; unused ones are H or OH. Bridge positions count the residues as written; N and C are the ends. Square brackets hold non-standard residues; d marks the D form. Peptide text beside a SMILES is read from it. * marks the point of attachment. ξ: configuration not given here. ΔAla(E,3-NHCONH2) = NC(=O)N/C=C(/N)C(=O)O; X1 = NC1=NCCC(C(N[*:1])C(=O)[*:2])N1; Heptanoyl(6-Me) = CC(C)CCCCC(=O)*; ξβ3hOrn = NCCCC(N)CC(=O)*; Dab = NCC[CH](N)C(=O)O; Dap = NC[CH](N)C(=O)O",
  "data": [
    {"assay": "EMT-state selective cytotoxicity in co-culture – imaging, PC-3E GFP, TEM4-18 mCherry, primary screen (AID 1345086);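 further: cells exposed to compound for 72 h before imaging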", "details": "PC-3E GFP / TEM4-18 mCherry co-culture, imaging cell counts; measured here: epithelial PC-3E GFP cell survival; at 1 µM", "values": [
      {"smiles": "CCCCC(=O)O[C@]1(C(=O)CO)CCC2C3CCC4=CC(=O)CC[C@]4(C)C3[C@@H](O)C[C@@]21C", "note": "(some centres not stated)", "normalised cell number": 0.69},
      {"smiles": "CCCCC/C=C/CCC(=O)N[C@H]1[C@H](Oc2c3cc4cc2Oc2ccc(cc2Cl)[C@@H](O[C@@H]2O[C@H](CO)[C@@H](O)[C@H](O)[C@H]2NC(C)=O)[C@@H]2NC(=O)[C@H](NC(=O)[C@@H]4NC(=O)[C@H]4NC(=O)C(Cc5ccc(c(Cl)c5)O3)NC(=O)[C@H](N)c3ccc(O)c(c3)Oc3cc(O)cc4c3)c3ccc(O)c(c3)-c3c(OC4O[C@H](CO)[C@@H](O)[C@H](O)[C@@H]4O)cc(O)cc3[C@@H](C(=O)O)NC2=O)O[C@H](CO)[C@@H](O)[C@@H]1O", "note": "(some centres not stated)", "normalised cell number": 0.94},
      {"smiles": "CC(C)(C)NCC(O)COc1cccc2c1CCCC2=O", "note": "(configuration not stated)", "normalised cell number": 1.01},
      {"smiles": "CC(C)CCCC(C)[C@H]1CCC2C3CC=C4C[C@@H](O)CC[C@]4(C)C3CC[C@@]21C", "note": "(some centres not stated)", "normalised cell number": 1.14},
      {"smiles": "CCC(=O)OCC(=O)[C@@]1(OC(=O)CC)[C@@H](C)CC2C3CCC4=CC(=O)C=C[C@]4(C)C3(F)[C@@H](O)C[C@@]21C", "note": "(some centres not stated)", "normalised cell number": 1.03},
      {"smiles": "CC(=O)Nc1ccc(S(=O)(=O)Nc2onc(C)c2C)cc1", "normalised cell number": 1},
      {"smiles": "CO/N=C(\\C(=O)NC1C(=O)N2C(C(=O)OCOC(=O)C(C)(C)C)=C(/C=C\\c3scnc3C)CSC12)c1csc(N)n1", "note": "(configuration not stated)", "normalised cell number": 1.21},
      {"smiles": "CC1C/C=C/C=C/C=C/C=C/C(O[C@@H]2O[C@H](C)[C@@H](O)[C@H](N)[C@@H]2O)CC2OC(O)(CC(O)CC3OC3/C=C/C(=O)O1)CC(O)C2C(=O)O", "note": "(some centres not stated)", "normalised cell number": 1.04},
      {"smiles": "C[C@]12CCC(=O)C=C1C=CC1C2CC[C@@]2(C)C1CC[C@@]21CCC(=O)O1", "note": "(some centres not stated)", "normalised cell number": 1.2},
      {"smiles": "CC(C)c1c(C(=O)c2ccccc2)c(-c2ccccc2)c(-c2ccc(F)cc2)n1CC[C@@H](O)C[C@@H](O)CC(=O)O", "normalised cell number": 1.3},
      {"smiles": "CC(CCC(=O)O)[C@H]1CCC2C3C(=O)C[C@@H]4CC(=O)CC[C@]4(C)C3CC(=O)[C@@]21C", "note": "(some centres not stated)", "normalised cell number": 0.93},
      {"smiles": "CC(=O)Nc1cc2ccccc2oc1=O", "normalised cell number": 1.29},
      {"smiles": "CCCCCCCCCCC[C@@H](C[C@H]1OC(=O)[C@H]1CCCCCC)OC(=O)[C@@H](CC(C)C)NC=O", "normalised cell number": 0.96},
      {"smiles": "CC(=O)OCC(=O)[C@@]12OC(C)(C)O[C@@H]1CC1C3C[C@H](F)C4=CC(=O)C=C[C@]4(C)[C@@]3(F)[C@@H](O)C[C@@]12C", "note": "(some centres not stated)", "normalised cell number": 1.15},
      {"smiles": "CC[C@@H]1OC(=O)C[C@@H](O)[C@H](C)[C@@H](O[C@@H]2O[C@H](C)[C@@H](O)[C@H](N(C)C)[C@H]2O)[C@@H](CCN2C[C@H](C)C[C@H](C)C2)C[C@@H](C)C(=O)/C=C/C(C)=C\\[C@@H]1CO[C@@H]1O[C@H](C)[C@@H](O)[C@@H](OC)[C@H]1OC", "normalised cell number": 1.1},
      {"smiles": "O=C(OC[C@H]1O[C@H](OC(=O)c2cc(O)c(O)c(OC(=O)c3cc(O)c(O)c(O)c3)c2)[C@H](OC(=O)c2cc(O)c(O)c(OC(=O)c3cc(O)c(O)c(O)c3)c2)[C@@H](OC(=O)c2cc(O)c(O)c(OC(=O)c3cc(O)c(O)c(O)c3)c2)[C@@H]1OC(=O)c1cc(O)c(O)c(OC(=O)c2cc(O)c(O)c(O)c2)c1)c1cc(O)c(O)c(OC(=O)c2cc(O)c(O)c(O)c2)c1", "normalised cell number": 1.24},
      {"smiles": "CC(C)C1CCC(C(=O)N[C@@H](Cc2ccccc2)C(=O)O)CC1", "note": "(some centres not stated)", "normalised cell number": 1.14},
      {"smiles": "CCC(C)C(=O)O[C@H]1C[C@H](O)C=C2C=C[C@H](C)[C@H](CC[C@@H](O)C[C@@H](O)CC(=O)O)C21", "note": "(some centres not stated)", "normalised cell number": 1.19},
      {"smiles": "CCC(C)C1NC(=O)C(CCN)NC(=O)C(NC(=O)C(CCN)NC(=O)C(NC(=O)C(CCN)NC(=O)CCCCC(C)C)C(C)O)CCNC(=O)C(C(C)O)NC(=O)C(CCN)NC(=O)C(CCN)NC(=O)C(C(C)CC)NC1=O", "note": "(configuration not stated) ({Heptanoyl(6-Me)}-[Dab]T[Dab][Dab][Dab]II[Dab][Dab]T; lactam 4-C; configuration not given here)", "normalised cell number": 1.14},
      {"smiles": "CC1=C(C(=O)O)N2C(=O)[C@@H](NC(=O)[C@H](N)C3=CCC=CC3)C2SC1", "note": "(some centres not stated)", "normalised cell number": 1.13},
      {"smiles": "OC[C@@H](O)C(O[C@@H]1O[C@H](CO)[C@H](O)[C@H](O)[C@H]1O)[C@H](O)[C@@H](O)CO", "note": "(some centres not stated)", "normalised cell number": 0.87},
      {"smiles": "NCCCC(N)CC(=O)NCC1NC(=O)C(CO)NC(=O)C(N)CNC(=O)C(C2CCN=C(N)N2)NC(=O)/C(=C\\NC(N)=O)NC1=O", "note": "(stereo not drawn) (H-[Dap]S[Dap](ξβ3hOrn)[ΔAla(E,3-NHCONH2)][X1]; lactam 1-C; configuration not given here)", "normalised cell number": 1.11}
    ]}
  ]
}
